Only a selection was taken, and hits are over-represented in it overall.
Pf apPOL inh = Pf-apPOL DNA polymerase inhibition | 210,000 tested, 0.25% active | Recombinant Pf-apPOL, molecular beacon fluorescence, 1.5 h | inhibition, % at 10 µM
mHTT-CaM PPI inh = disrupts binding of mutant huntingtin to calmodulin | inhibition, % at 15 µM | AID 1671202 | P42858 | AlphaScreen His-mHTT/GST-CaM binding, luminescence | 190,000 tested, 3.6% active;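 note: 0% = both proteins with DMSO and 100% = one protein alone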
* marks the source's active call; other numbers are inactive results; . = no result given. Cut-off read from the data, not from the text of the source: active = inhibition above about 50%; inactive = the rest.

SMILES	Pf apPOL inh	mHTT-CaM PPI inh
COc1ccc(-c2ccc(C=C3C(=O)OC(c4ccccc4)OC3=O)o2)c([N+](=O)[O-])c1 (stereo unspecified)	-3	3
c1ccc(N/N=C2/C/C(=N\Nc3ccccc3)c3ccccc32)cc1	.	91*
COc1ccc(CNC(=O)c2cc(-c3cccnc3)nc3ccccc23)cc1	-7	70*
Cc1nonc1-c1cn2cc(Cl)ccc2n1	1	-5
Cc1cc(C2(c3ccc(O)c(C)c3)C(=O)N(C)c3ccc(Br)cc32)ccc1O	-6	87*
COc1ccc(Cl)cc1S(=O)(=O)Nc1ccc2c(c1)NC(=O)C(C)(C)CO2	-9	69*
Cc1c([N+](=O)[O-])c(C)c2c(=O)cc(C(F)(F)F)oc2c1[N+](=O)[O-]	6	5
CC(=O)Nc1ccc(-c2noc(C3CCN(C(=O)c4cccc5[nH]ccc45)CC3)n2)cc1	-5	18
COc1ccc(S(=O)(=O)Nc2cccc(NS(=O)(=O)c3ccc(OC)cc3)c2)cc1	2	0
COc1cccc(N2CCN(C(=O)c3noc4c3CCCCC4)CC2)c1	0	2
OCC(CO)(CO)NCC(O)Cn1c2ccccc2c2ccccc21 (stereo unspecified)	4	2
O=C1NC(=Nc2ccccc2Cl)S/C1=C/c1ccc(F)cc1	-4	76*
CC1=NN(c2ccccc2)C(=O)/C1=C/c1cccc(Oc2ccccc2)c1	3	52*
Cc1noc(COC2CCCN(C(=O)NCc3cccc(F)c3)C2)n1 (stereo unspecified)	-1	-6
Cn1c(=O)c2[nH]c(SCC(=O)c3ccc4c(c3)OCCO4)nc2n(C)c1=O	19	-5
Cc1ccc(-c2nc3ccc(C)cn3c2NC(=O)C(C)C)cc1	-4	6
CNc1nccc(N2CCC(CC(=O)NCc3cccc(C(F)(F)F)c3)CC2)n1	1	54*
COc1ccc(C(=O)N2CCc3cc(OC)c(OC)cc3C2)cc1OC	-5	-3
COc1cc(Br)c(/C=C(\C#N)c2nc3ccccc3[nH]2)cc1OC	-2	53*
CCOC(=O)c1ccc(NC(=O)CCCN2CCN(Cc3ccccc3)CC2)cc1	-8	.
CCOC(=O)C(C#N)=CNc1ccc2oc3ncccc3c(=O)c2c1	6	.
CCC(CO)N=Cc1c(O)n(-c2c(Cl)cccc2Cl)c2ccccc12 (stereo unspecified)	-1	83*
Cc1nc2c(C(=O)NC3CCCC3)cnn2c(C)c1Cc1ccc(Cl)cc1	-9	-6
O=C(NCc1ccncc1)C(=O)Nc1ccc(Cl)c(Cl)c1	-3	5
O=C1C2=C(Nc3[nH]n(-c4ccccc4)c(=O)c3C2c2ccc([N+](=O)[O-])cc2)c2ccccc21 (stereo unspecified)	1	50*
SMILES	Pf apPOL inh	mHTT-CaM PPI inh
Cc1ccc(CN2C(=O)NC3(CCN(C(=O)c4ccc(C)cc4)CC3)C2=O)cc1	-4	2
Cc1ccc(C(=O)NCC2CCCO2)c(Cl)c1 (stereo unspecified)	0	-2
COc1ccc(CNC(=O)NCC2(c3ccc(F)cc3)CC2)cc1	-12	-12
Cc1ccc(NS(=O)(=O)c2ccc(NC(=O)C3CCCCC3)cc2)c(C)c1	-9	1
Cc1c(NC(=O)CSS(=O)(=O)O)c(=O)n(-c2ccccc2)n1C	0	-3
COc1cc(C(=O)N2CCC(n3cnc4ccccc43)CC2)ccc1C	-7	12
O=C1c2ccccc2NC(c2ccc(Cl)cc2Cl)N1O (stereo unspecified)	-4	32
O=C(c1ccc2c(c1)OCO2)N1CCCn2nc(-c3cccs3)cc2C1	-2	3
COc1cc(OC)cc(C(=O)n2nnc3ccccc32)c1	-2	1
O=[N+]([O-])c1cccc(N=Cc2cccc([N+](=O)[O-])c2O)c1	0	5
O=[N+]([O-])c1cccc(CNc2ccc3c(c2)CCC3)c1	-1	89*
COc1cc(CN2CCN(Cc3cccc(OC)c3OC)CC2)c([N+](=O)[O-])cc1OC	0	4
CCOC(=O)/C=C1\CN(Cc2ccc(OC)cc2)S(=O)(=O)c2ccc(C(F)(F)F)cc21	78*	53*
O=CNC1CCCc2c1[nH]c1ccc(OCc3ccccc3)cc21 (stereo unspecified)	-2	53*
Cc1cc(NC(=O)CSc2nc3n[nH]c(C)c3c(=N)n2-c2ccc(Cl)c(C)c2)no1	1	48
CCN(CCCNC(=O)c1nn(-c2ccccc2OC)c(=O)c2ccccc12)c1cccc(C)c1	-1	62*
Oc1ccc(Cl)c(C(Nc2ccccn2)c2ccc3cccnc3c2O)c1 (stereo unspecified)	0	100*
O=C(NCCc1c[nH]c2ccc(OCc3ccccc3)cc12)C1CC1	-8	16
O=C1OC(c2ccccc2)=N/C1=C/c1ccc(/C=C2/N=C(c3ccccc3)OC2=O)cc1	-2	5
COc1ccc(/C=C2\C(=O)c3ccc(C(=O)O)cc3C2=O)cc1OC	-10	3
Cc1ccccc1-c1noc(-c2cccc([N+](=O)[O-])c2)n1	-3	8
CC(C)(O)C#Cc1ccc(N2C(c3ccsc3)=Cc3ccc(F)cc3C2c2c[nH]c3ccc(C#N)cc23)cc1 (stereo unspecified)	-4	-7
O=C(c1cccn2c(=O)c3cc(Cl)ccc3nc12)N1CCN(c2ccc(Cl)cc2)CC1	2	-422
O=C1S/C(=C\c2ccccc2Cl)C(=O)N1CN1CCCCC1	-3	1
NC(=O)c1cc(N2CCOCC2)nc2c(Cl)cccc12	-6	2
SMILES	Pf apPOL inh	mHTT-CaM PPI inh
COCCn1cc2c3c(cccc31)CN(C(=O)COC)CC2	-1	30
O=C1c2cccnc2C(=O)N1c1ccc(-c2ccc([N+](=O)[O-])cc2)cc1	-6	1
O=[N+]([O-])c1ccc(N2CCNCC2)cc1NCCN1CCOCC1	-9	2
CC(=O)N(C1=C(Nc2ccccc2)C(=O)c2ccccc2C1=O)c1ccccc1	-3	55*
C=CCn1c(SCc2csc(C)n2)nc2sc(C)c(C)c2c1=O	-9	-10
O=C(NC1CCN(Cc2ccccc2)CC1)c1ccc(F)cc1	-7	-2
O=[N+]([O-])c1ccc2c(N=Nc3ccc4ccccc4c3O)c(O)cc(S(=O)(=O)O)c2c1	.	100*
Cc1ccccc1C(=O)Nc1cccn2nc(C3CC3)nc12	-24	17
COc1cccc(C2CC(=O)C3=C(C2)Nc2ccccc2NC3c2ccccc2F)c1 (stereo unspecified)	-8	24
O=[N+]([O-])c1ccc(NCCNS(=O)(=O)c2ccc(Cl)c(Cl)c2)cc1	-5	33
CCOc1ccc2c(c1)-c1c(sn(-c3ccc(OC)cc3)c1=S)C(C)(C)N2	.	94*
Cc1cccc(Cn2c(CN3CCC(C(=O)NCc4ccco4)CC3)cc3ccccc32)c1	1	36
O=C(NCc1ccccc1)N1CCC2(CC1)Nc1cc(F)ccc1-n1cccc12	-2	51*
OCC1=CC[N+]2(Cc3ccccc3)CCC(O)C12 (stereo unspecified)	-2	.
O=C(NC(Nc1ccccc1)C(Cl)(Cl)Cl)c1ccc([N+](=O)[O-])cc1 (stereo unspecified)	0	31
CN(C)c1ccc(C(CNC(=O)C(=O)NCC2CCCO2)N2CCc3ccccc32)cc1 (stereo unspecified)	0	65*
Cc1cccc(C(=O)N2CCC(CCOc3ccccc3)CC2)c1	-4	-12
CCCCNc1nc2ccncc2n(Cc2ccccc2)c1=O	-6	-2
Cc1ccc2c(c1)NC1(CCN(C(=O)c3ccccc3Br)CC1)c1cccn1-2	-5	89*

High-throughput results: PubChem BioAssay, University of Kansas High Throughput Screening Laboratory
